The list is not random: actives were taken first. Their share in the collection is about 11%.
HP1b binding inh: HP1-beta chromodomain-methylated histone interaction inhibition; hit rate 0.56% among 390,000; Potency, µM (series often up to 114 µM), without a hit: at the highest dose activity change, negative = inhibition, actives largely listed as inhibitors; AlphaScreen HP1-beta / biotin-H3K9me3 peptide binding; AID 540317; also: nearly all actives have a fitted effect of over 70% in size
Target sequence (P83916 whole entry, looked up): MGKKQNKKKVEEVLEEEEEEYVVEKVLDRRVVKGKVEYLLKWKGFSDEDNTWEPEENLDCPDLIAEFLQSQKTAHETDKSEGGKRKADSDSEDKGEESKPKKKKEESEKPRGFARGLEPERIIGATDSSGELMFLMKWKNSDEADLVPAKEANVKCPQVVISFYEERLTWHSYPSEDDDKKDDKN
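AlphaScreen: HP1-beta (50 nM) preformed 30 min with biotin-H3(1-18)K9me3 peptide (50 nM) in PBS pH 7.4, 0.01% Tween-20. Compound added for 30 min at RT, then streptavidin donor/nickel chelate acceptor beads (10 ug/mL) for 30 min.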
G9a block: inhibitors of human histone lysine methyltransferase G9a; Q96KQ7; G9a H3K9 monomethylation, AlphaScreen, 2 h; Potency, µM (highest dose often 102 µM), inactives show top-dose activity, negative = inhibition, actives largely listed as inhibitors; hit rate 8.8% among 350,000; AID 504332; also: % is scaled to controls: 0 for no effect and ±100 for the full control effect; nearly all actives have a fitted effect of over 75% in size
Target sequence (Q96KQ7 913-1193 limits assumed): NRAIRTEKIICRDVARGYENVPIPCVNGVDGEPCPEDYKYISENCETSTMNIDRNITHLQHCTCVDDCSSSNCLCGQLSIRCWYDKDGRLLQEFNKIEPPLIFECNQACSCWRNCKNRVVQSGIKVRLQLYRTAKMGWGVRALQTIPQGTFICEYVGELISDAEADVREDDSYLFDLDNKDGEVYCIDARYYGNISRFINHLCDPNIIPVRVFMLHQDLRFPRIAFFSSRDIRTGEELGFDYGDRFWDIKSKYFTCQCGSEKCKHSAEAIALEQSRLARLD
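Signal arises when biotinylated H3K9 peptide, once monomethylated, bridges streptavidin donor and antibody-captured acceptor beads. Enzyme at 20 nM was preincubated 15 min with test compounds; peptide 500 nM and SAM 20 uM then reacted for 2 h.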
JMJD2A Tudor inh: inhibitors of human JMJD2A Tudor domain. O75164. AlphaScreen JMJD2A-Tudor / H3K4me3 peptide binding. Potency, µM (series often up to 114 µM), without a hit: at the top dose activity change, negative = inhibition, actives largely listed as inhibitors. hit rate 4.4% among 390,000. AID 504339; also: % is scaled to controls: 0 for no effect and ±100 for the full control effect; nearly all actives have a fitted effect of over 50% in size
L3MBTL1 block: L3MBTL1 (human) inhibition; AlphaScreen L3MBTL1–H3K9me1 peptide binding; Potency, µM (series often up to 57.1 µM), for inactives: at the highest dose activity, negative = inhibition, most hits filed as inhibitors; hit rate 0.66% among 230,000; AID 485360; also: % is scaled to controls: 0 for no effect and ±100 for the full control effect; nearly all actives have a fitted effect of over 60% in size
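Read-out is AlphaScreen signal from streptavidin donor and nickel chelate acceptor beads (10 ug/mL final each) bridging L3MBTL1 (50 nM) and biotinylated K9-monomethylated H3(1-15) peptide (75 nM), after 30 min compound exposure at room temperature.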
BAZ2B inh: BAZ2B (human) inhibition. hit rate 4.4% among 360,000. Q9UIF8. AID 504333. AlphaScreen BAZ2B-H3K14Ac peptide displacement. Potency, µM (highest dose often 114 µM), without a hit: top-dose activity change, negative = inhibition, most hits filed as inhibitors; also: % is scaled to controls: 0 for no effect and ±100 for the full control effect; nearly all actives have a fitted effect of over 60% in size
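Complex of BAZ2B and biotin-H3K14Ac (50 nM apiece) forms over 30 min at RT, then faces library compounds up to 110 uM for another 30 min; AlphaScreen beads added, 20 min dark incubation, luminescence read.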
Starred values were filed as active, the others as inactive; ? = inconclusive; · = no result shown; ! = not confirmed by another sample; [ ] = another dose, or the depositor's remark. Calls follow the shape of the dose curve; as a rule, active = well fitted inhibition curve with a large enough effect; inconclusive = small, poorly fitted or top-dose-only effect; inactive = no such curve, though single readings can be large or run the other way. Potency is read from the fitted curve at half-maximal effect.

SMILES	HP1b binding inh	G9a block	JMJD2A Tudor inh	L3MBTL1 block	BAZ2B inh
S=c1[nH]nc(Cn2nnc3ccccc32)n1-c1ccc(Cl)cc1	48.8%	11.2µM*	-6.0%	5.8%	-6.8%
CC(C)c1ccc(NC2CCCN(C(=O)c3n[nH]c4c3CCC4)C2)cc1 (centres undefined)	4.3%	70.8µM*	-24.3%	·	-24.1%
CCOc1cc(N2CCOCC2)c(OCC)cc1NC(=O)c1ccc(S(=O)(=O)N2CC(C)OC(C)C2)cc1 (centres undefined)	-3.1%	·	?	·	·
CC(C)(CC(=O)OCC(=O)Nc1ccc(F)c(Cl)c1)CC1=NS(=O)(=O)c2ccccc2N1	12.1%	6.8%[59 µM]	-22.3%	·	-14.5%
O=C(Nc1cccc(C(F)(F)F)c1)N1CCC(CN2CCCCCC2)CC1	24.7%	?	-14.5%	·	-0.5%
COc1ccc(C(=O)C2CCCN(Cc3c[nH]c4ccccc34)C2)c(OC)c1 (centres undefined)	15.0%	?	-27.8%	-15.2%	-22.9%
COc1ccc(NC(=O)CN(C)CC(=O)NC2CCCCC2C)cc1 (centres undefined)	40.7%	28.2µM*	-4.5%	3.3%	9.7%
O=C(COC(=O)CSc1cccc2cccc(Cl)c12)Nc1ncc(C(F)(F)F)cc1Cl	-5.5%	?	-34.7%	?	50.1µM*
COC(=O)c1ccccc1-n1c(CCC(=O)O)ccc1-c1ccc(F)cc1	18.8%	?	-14.5%	·	-12.4%
O=C(OCc1ccc(F)cc1)c1ccc2c(c1)-c1ccccc1C2=O	-9.2%	8.8%	-24.6%	-5.5%	-29.1%
COc1ccc(N2C(=O)[C@H]3[C@@H](C2=O)C2c4ccccc4C=NN2[C@H]3C(=O)C(C)(C)C)cc1 (some centres undefined)	20.9%	·	-10.4%	·	?
O=C(NCC1CCCO1)C1c2ccccc2Oc2ccccc21 (centres undefined)	30.7%	28.0%	-5.0%	2.5%	-7.5%
COc1ccc(CNC(=O)CCc2c(C)c3cc4c(C)c(C)oc4cc3oc2=O)cc1OC	-8.8%	4.4%[59 µM]	-21.4%	·	-3.1%
CC(C)c1cc(=O)n2[nH]c(N)nc2n1	3.3%	79.4µM*	-46.5%	1.6%	-27.2%
Cc1c(Cl)cnc(NC(=O)COC(=O)c2cccs2)c1Cl	48.9%	22.9%[12.7 µM]	-6.7%	29.9%	22.2%
Cc1cc(C)n2nc(SC(C)C(=O)NC3CCCCC3C)nc2n1 (centres undefined)	20.1%	-0.2%[0.501 µM]	-2.1%	2.5%	-1.5%
Cc1c(-c2ccccc2)n(-c2ccc(Cl)cc2)c2nc3c(c(=O)n(C)c(=O)n3C)n12	53.0%	6.7%[59 µM]	3.7%	·	2.5%
C[C@@H]1NC(=O)[C@H](CCCN=C(N)N)NC(=O)c2cc([N+](=O)[O-])cc(I)c2OCC[C@@H](C(N)=O)NC1=O	·	31.6µM*	·	-1.1%	?
N#Cc1c(NC(=S)NC(=O)c2ccccc2)sc2c1CCCC2	8.2%	8.91µM*	?	-6.1%	4.6%
Cc1occc1C(=O)N1CCCC(Nc2ccc(F)cc2)C1 (centres undefined)	17.3%	·	-9.9%	·	-19.1%
O=c1c(-c2cccs2)nc2cnc(N3CCNCC3)nc2n1C1CC1	·	4.9%[0.501 µM]	·	·	·
Cc1ccc(C2CC(=O)N(Cc3ccccc3F)c3c2c(C)nn3-c2nc(C)cc(C)n2)cc1 (centres undefined)	60.3%	-21.1%[59 µM]	-11.6%	·	-22.0%
COc1cc2c(cc1OC)C(=Cc1ccc(N(C)C)cc1)C=C2	10µM*	·	10µM*	·	·
CC(N)(C(=O)O)c1ccc(P(=O)(O)O)cc1 (centres undefined)	·	33.5%[59 µM]	·	·	·
CC(C)(C)N/N=C/c1c(O)n(-c2ccc(Cl)cn2)c(=O)c2ccccc12	-2.9%	3.16µM*	-16.6%	?	-10.3%
SMILES	HP1b binding inh	G9a block	JMJD2A Tudor inh	L3MBTL1 block	BAZ2B inh
Cc1cccc(NC(=O)CSc2nc(-c3cccs3)nc3cc(=O)[nH]n23)c1	?	-38.0%[59 µM]	?	·	79.4µM*
CCOC(=O)N1CCN(S(=O)(=O)CCNC(=O)c2cccc(OC)c2)CC1	22.3%	50.1µM*	0.0%	0.3%	-1.3%
CCC(C)NCCOc1ccc(C(C)(C)c2ccccc2)cc1 (centres undefined)	?	7.94µM*	2.82µM*	-8.4%	?
O=C(Cn1cc(C(=O)c2cccs2)c2ccccc21)Nc1ccc(Br)cc1	8.8%	-9.1%[59 µM]	-5.5%	·	-3.9%
CCn1c(CNC(C)=O)nnc1SCC(=O)c1ccc(Br)cc1	-19.5%	11.2µM*	56.2µM*	-14.9%[11.4 µM]	-3.5%
CCOC(=O)N1CCc2c(sc(NCc3ccc(N(C)C)cc3)c2C(=O)Nc2ccccc2OCC)C1	?	3.16µM*	12.6µM*	·	8.91µM*
Cc1ccc(NC(=O)CSc2nc(-c3cccs3)nc3cc(=O)[nH]n23)cc1	20.7%	23.0%[59 µM]	-20.8%	·	79.4µM*
CC1=NN(c2ccccc2)C(=O)/C1=C\N(O)c1ccccc1	29.8%	·	?	-0.6%	-10.6%
CC1=NN(c2ccccc2)C(=O)/C1=C\c1cc(C)n(-c2cccnc2)c1C	10.5%	-44.7%	-11.9%	-9.8%	?
Cc1ccc(S(=O)(=O)N(CC(=O)N2CCc3ccccc3C2)c2ccc(C)c(C)c2)cc1	27.7%	-19.8%[59 µM]	-21.9%	·	-14.9%
Cc1cccc(C(=O)Nc2nnc(-c3ccco3)o2)c1	35.3%	5.4%	?	3.7%	44.7µM*
S=c1[nH]nc(COc2cccc3ccccc23)n1Cc1ccccc1	28.8%	-30.4%	-12.7%	3.7%	-8.4%
CC(/C=C1\SC(=S)N(CCCC(=O)Nc2ccc(C(=O)O)c(O)c2)C1=O)=C\c1ccccc1	?	?	39.8µM*	39.8µM*	?
CCOC(=O)C1=C(CN(CC)Cc2ccccc2)NC(=O)NC1c1ccc(OC(C)C)cc1 (centres undefined)	15.1%	?	-28.3%	·	·
COc1cc2c(cc1OC)CN(C(=O)c1cccc([N+](=O)[O-])c1)CC2	-9.4%	19.3%[12.7 µM]	50.1µM*	1.9%	-11.2%
O=C(CSc1ccc(Br)c2cccc(Cl)c12)Nc1ccc(S(=O)(=O)Nc2nccs2)cc1	-11.7%	31.6µM*	?	-15.7%	-37.6%
C=CCNC(=O)COc1cc(C)cc(C)c1C	38.6%	?	-14.1%	6.0%	79.4µM*
CN(CC(=O)Nc1ccc(F)cc1)C(=O)Cn1c(=O)oc2ccccc21	28.6%	-5.8%[12.7 µM]	4.6%	2.4%	-2.2%
Cc1cccc(N=Nc2cn[nH]c2-c2ccco2)c1	?	?	-10.5%[11.4 µM]	?	20µM*
CCCCCCCCCCCCCCCC(=O)OC(CC(=O)O)C[N+](C)(C)C (centres undefined)	19.6%	31.6µM*!	-26.9%	11.4%	3.5%
